# Reference: PubChem BioAssay (EPA / NIEHS)
# Active and inactive are the calls of the source. How the source made its calls: active means hit-call score of the fitted dose curve at least 0.9, where 1 is the maximum; inactive means score below 0.9.
# Read-out: matrix metalloproteinase-3 (MMP3), MMP3 (gene 4314)
# Experiment: LTEA_HepaRG_MMP3: Life Technologies and Expression Analysis (LTEA) Assay for matrix metalloproteinase-3 (MMP3) using HepaRG (AID 2283519)
# Conditions: mRNA level, 48 h; actives raise or lower the signal
# In short: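 qRT-PCR read-out of MMP3 mRNA (normalised to three housekeeping genes) in HepaRG liver cells after 48 h chemical exposure; 8-point half-log series, top 100 uM, 0.5% DMSO vehicle. Bidirectional curve fitting against DMSO baseline.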
Structure (SMILES),outcome,AC50
c1cc2ccc3cccc4ccc(c1)c2c34,inactive,–
CCSC(=O)N(CC)C1CCCCC1,inactive,–
CC(C)(c1ccccc1)c1ccc(O)cc1,inactive,–
CCOP(=S)(OCC)SCSC(C)(C)C,inactive,–
CCOC(=O)C(O)(c1ccc(Cl)cc1)c1ccc(Cl)cc1,inactive,–
Nc1ccc(-c2ccc(N)cc2)cc1,inactive,–
COS(=O)(=O)OC,inactive,–
CCCCCCCCCC[N+](C)(C)CCCCCCCCCC,–,94 µM (active)
O=C(O)C(F)(F)C(F)(F)C(F)(F)C(F)(F)C(F)(F)C(F)(F)C(F)(F)C(F)(F)C(F)(F)F,inactive,–
Cc1cccc(C)c1N,inactive,–
CCCCCCCCCc1ccc(O)cc1,inactive,–
O=NN(c1ccccc1)c1ccccc1,–,80.6 µM (active)
CCCCCCCCOC(=O)c1ccccc1C(=O)OCCCCCCCC,inactive,–
Oc1ccc(C(c2ccc(O)cc2)(C(F)(F)F)C(F)(F)F)cc1,–,76.6 µM (active)
O=C(O)C(F)(F)C(F)(F)C(F)(F)C(F)(F)C(F)(F)F,inactive,–
NS(=O)(=O)C(F)(F)C(F)(F)C(F)(F)C(F)(F)C(F)(F)C(F)(F)C(F)(F)C(F)(F)F,–,50 µM (active)
O=S(=O)(O)C(F)(F)C(F)(F)C(F)(F)C(F)(F)F,inactive,–
CC1=C2C[C@H]3[C@@H](CC=C4C[C@@H](O)CC[C@@]43C)[C@@H]2CC[C@]12O[C@@H]1C[C@H](C)CN[C@H]1[C@H]2C,inactive,–
CCC(C)(c1ccc(O)cc1)c1ccc(O)cc1,inactive,–
CN(C)c1nc(=O)n(C2CCCCC2)c(=O)n1C,inactive,–
Cc1ccccc1O,inactive,–
